{"source": "the supplement of paper PMC8728848", "binders": {"B1": {"name": "Epa1-NP-mutant-Y228A (Candida glabrata), Q6VBJ0 (protein)", "chain": "MILNPALFLNKCVCIYTTLILLLLTNGGYATSSNDISLASKDPTTFPLGCSPDITTPKKGLSMELYSYDFRKKGSYPCWDAAYLDPNYPRTGYKSHRLLAKVDGVTGNINFYYHATKGCTPQLGHLPASYNYPKPLTMTNFTMLLYGYFRPKVTGFHTFTISADDLLFVNFGAGNAFDCCRRDSSADHFGNYQAYAIWGSKTAKDELTVHLDAGVYYPIRLFYNNREADGALSFTFKTESNENTVSDFSEYFFSLDDTEEGCPGLISYDSSCASVKTSKIIGIDYHTETPNENLVPITKTIYHLGIPCTGTTTTPLCGSGFYDPLANKCVTINTSSTSSVTKTTSHTTSKEVSFHSSISSQKTLIPKSIPSPYGPIKSQSIPTEMETSSEISSSEYAFSDVISTPSHSPYTKKHSSLNSSSYTSTVIHSLTSYSISQGIFSTSLSEQNITSKSSTDKFSTATSMSNNITQSSIIISQFSTNNENYTTTSMHTSSDKISTETLNNSISTTTSILFSNSSTILKNNTTIISSDKDTHYHPVNPTIVCSTNKTEIICASITQPSISNSNNHWSSSVLKFNSTTVRSTLPSSAGSNETSINVPFSSSTESNTSTSSTSTSNSKMVRSTLPSSAGSNETSISVPFSSSTESNTSTSSTSTSNSKMVRSTLPSSAGSNETSINVPFSSSTESNTSTSSTSTSNSKTVRSTPFSSAGIIMTSLSQRNNKSASSYASSNSKCYNTADSCRKVHSTPSYLLTSSYTSEGVDYDCSLVSTKLKINDTNCVNNKHTTKSCLKTSVTTTIPTLEIKTARKSSSNTIGLHSYPTSSPNKSISSAPIIGYISSFKTIKTASPSYQTSDLTTITTITSLNNPGSTAVENTHESNDKSRKTSSNDISSKHSVIKETKDAVESSNKSHQTNTLKCSSIIIASSSHNSYESLGGTTLTLTLSKVYSPQNNDTLPFLEISEVNPSRTVLPESSKMMQYLTSTEERNKTARNTIATNIVSISTFHFEGEGNAIRMGYTQLLLMLIGIIVMNIGT"}}, "assay_in_all_cases": "glycan array binding signal (z-score within array); higher = stronger binding", "details_in_all_cases": "glycan notation: IUPAC condensed, linker removed; mutation: Y228A", "key": {"[1]": {"target": "Gal(b1-3)[Neu5Ac(a2-6)]GalNAc", "in_short": "(§1)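 Negative Z-scores can be read as non-binding. The Z-score is calculated within each array and then averaged across arrays of one protein sequence at different concentrations or buffers and across linkers. Arrays, 3228 in all, were curated from the Consortium for Functional Glycomics database and kept only where the protein sequence was available.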"}, "Gal(b1-4)Glc6S": {"target": "Gal(b1-4)Glc6S", "in_short": "as §1"}, "[2]": {"target": "Gal(b1-4)GlcNAc(b1-2)[Gal(b1-4)GlcNAc(b1-6)]Man(a1-6)[GlcNAc(b1-4)][Gal(b1-4)GlcNAc(b1-2)[Gal(b1-4)GlcNAc(b1-4)]Man(a1-3)]Man(b1-4)GlcNAc(b1-4)[Fuc(a1-6)]GlcNAc", "in_short": "as §1"}, "[3]": {"target": "Gal(b1-4)GlcNAc(b1-6)Gal(b1-4)GlcNAc", "in_short": "as §1"}, "[4]": {"target": "Gal(b1-4)GlcNAc(b1-6)[Gal(b1-4)GlcNAc(b1-3)]GalNAc", "in_short": "as §1"}, "Gal3S(b1-3)GalNAc": {"target": "Gal3S(b1-3)GalNAc", "in_short": "as §1"}, "Gal3S4S(b1-4)GlcNAc": {"target": "Gal3S4S(b1-4)GlcNAc", "in_short": "as §1"}, "Gal4S6S(b1-4)GlcNAc": {"target": "Gal4S6S(b1-4)GlcNAc", "in_short": "as §1"}, "Gal6S(b1-3)GlcNAc6S": {"target": "Gal6S(b1-3)GlcNAc6S", "in_short": "as §1"}, "Gal6S(b1-4)Glc6S": {"target": "Gal6S(b1-4)Glc6S", "in_short": "as §1"}, "[5]": {"target": "GalNAc(b1-3)Gal(a1-4)Gal(b1-4)GlcNAc", "in_short": "as §1"}, "GalNAc3S(b1-4)GlcNAc": {"target": "GalNAc3S(b1-4)GlcNAc", "in_short": "as §1"}, "Glc(b1-4)Glc": {"target": "Glc(b1-4)Glc", "in_short": "as §1"}, "[6]": {"target": "GlcA3S(b1-3)Gal(b1-4)GlcNAc(b1-2)Man", "in_short": "as §1"}, "[7]": {"target": "GlcNAc(b1-2)[GlcNAc(b1-6)]Man(a1-6)[GlcNAc(b1-2)Man(a1-3)]Man(b1-4)GlcNAc(b1-4)[Fuc(a1-6)]GlcNAc", "in_short": "as §1"}, "[8]": {"target": "GlcNAc(b1-3)Gal(b1-4)GlcNAc(b1-3)Gal(b1-4)GlcNAc(b1-3)Gal(b1-4)GlcNAc(b1-2)Man(a1-3)[GlcNAc(b1-3)Gal(b1-4)GlcNAc(b1-3)Gal(b1-4)GlcNAc(b1-3)Gal(b1-4)GlcNAc(b1-2)Man(a1-6)]Man(b1-4)GlcNAc(b1-4)[Fuc(a1-6)]GlcNAc", "in_short": "as §1"}, "[9]": {"target": "GlcNAc(b1-3)[GlcNAc(b1-6)]Gal(b1-4)GlcNAc", "in_short": "as §1"}, "[10]": {"target": "GlcNAc(b1-3)[GlcNAc(b1-6)]GalNAc", "in_short": "as §1"}, "[11]": {"target": "Man(a1-2)Man(a1-2)Man(a1-6)[Man(a1-3)]Man", "in_short": "as §1"}, "[12]": {"target": "Man(a1-3)[Man(a1-6)]Man(a1-6)[Man(a1-3)]Man", "in_short": "as §1"}, "[13]": {"target": "Neu5Ac(a2-3)Gal(b1-3)GlcNAc(b1-3)Gal(b1-3)GlcNAc", "in_short": "as §1"}, "[14]": {"target": "Neu5Ac(a2-3)Gal(b1-3)[Neu5Ac(a2-6)]GlcNAc(b1-3)[Fuc(a1-3)[Gal(b1-4)]GlcNAc(b1-6)]Gal(b1-4)Glc", "in_short": "as §1"}, "[15]": {"target": "Neu5Ac(a2-3)Gal(b1-4)GlcNAc(b1-2)Man(a1-3)[Neu5Ac(a2-6)Gal(b1-4)GlcNAc(b1-2)Man(a1-6)]Man(b1-4)GlcNAc(b1-4)GlcNAc", "in_short": "as §1"}, "[16]": {"target": "Neu5Ac(a2-3)Gal(b1-4)GlcNAc(b1-3)Gal", "in_short": "as §1"}, "[17]": {"target": "Neu5Ac(a2-3)Gal(b1-4)[Fuc(a1-3)]GlcNAc", "in_short": "as §1"}, "[18]": {"target": "Neu5Ac(a2-6)Gal(b1-4)GlcNAc(b1-3)Gal(b1-4)GlcNAc(b1-3)Gal(b1-4)GlcNAc", "in_short": "as §1"}, "[19]": {"target": "Neu5Gc(a2-3)Gal(b1-3)GlcNAc", "in_short": "as §1"}, "[20]": {"target": "Neu5Gc(a2-3)Gal(b1-3)[Fuc(a1-4)]GlcNAc", "in_short": "as §1"}}, "note": "The sample as a whole holds a higher share of the strongest signals than the screen did."}
{"binder": "B1", "values": [{"measurement": "glycan array binding signal (z-score)", "setting": "[1]", "value": 0.209}, {"measurement": "glycan array binding signal (z-score)", "setting": "Gal(b1-4)Glc6S", "value": 2.93}, {"measurement": "glycan array binding signal (z-score)", "setting": "[2]", "value": 0.803}, {"measurement": "glycan array binding signal (z-score)", "setting": "[3]", "value": 2.72}, {"measurement": "glycan array binding signal (z-score)", "setting": "[4]", "value": 0.637}, {"measurement": "glycan array binding signal (z-score)", "setting": "Gal3S(b1-3)GalNAc", "value": -0.153}, {"measurement": "glycan array binding signal (z-score)", "setting": "Gal3S4S(b1-4)GlcNAc", "value": -0.259}, {"measurement": "glycan array binding signal (z-score)", "setting": "Gal4S6S(b1-4)GlcNAc", "value": -0.16}, {"measurement": "glycan array binding signal (z-score)", "setting": "Gal6S(b1-3)GlcNAc6S", "value": 5.91}, {"measurement": "glycan array binding signal (z-score)", "setting": "Gal6S(b1-4)Glc6S", "value": 4.82}, {"measurement": "glycan array binding signal (z-score)", "setting": "[5]", "value": -0.145}, {"measurement": "glycan array binding signal (z-score)", "setting": "GalNAc3S(b1-4)GlcNAc", "value": -0.321}, {"measurement": "glycan array binding signal (z-score)", "setting": "Glc(b1-4)Glc", "value": -0.246}, {"measurement": "glycan array binding signal (z-score)", "setting": "[6]", "value": -0.24}, {"measurement": "glycan array binding signal (z-score)", "setting": "[7]", "value": 0.217}, {"measurement": "glycan array binding signal (z-score)", "setting": "[8]", "value": -0.139}, {"measurement": "glycan array binding signal (z-score)", "setting": "[9]", "value": -0.235}, {"measurement": "glycan array binding signal (z-score)", "setting": "[10]", "value": -0.277}, {"measurement": "glycan array binding signal (z-score)", "setting": "[11]", "value": -0.127}, {"measurement": "glycan array binding signal (z-score)", "setting": "[12]", "value": -0.287}, {"measurement": "glycan array binding signal (z-score)", "setting": "[13]", "value": -0.295}, {"measurement": "glycan array binding signal (z-score)", "setting": "[14]", "value": -0.172}, {"measurement": "glycan array binding signal (z-score)", "setting": "[15]", "value": -0.237}, {"measurement": "glycan array binding signal (z-score)", "setting": "[16]", "value": -0.11}, {"measurement": "glycan array binding signal (z-score)", "setting": "[17]", "value": -0.209}, {"measurement": "glycan array binding signal (z-score)", "setting": "[18]", "value": -0.307}, {"measurement": "glycan array binding signal (z-score)", "setting": "[19]", "value": -0.069}, {"measurement": "glycan array binding signal (z-score)", "setting": "[20]", "value": -0.119}]}
